The values below come from PubChem BioAssay (NCI).

The panel holds about 83,000 compounds, 20% with a hit somewhere; the sample as a whole holds those more often.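 Compound tested at a single concentration for 48 hours in 96-well plates; a percent growth value below 10 was scored as active.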 A number with no mark means an inactive call. Calls of active or inactive are those of the source.

The test relates to SNB-75 CNS. The test can be described thus: NCI-60 one-dose screen, 48 h (100 = growth as untreated, 0 = no growth, -100 = all killed). The settings on record: 10 µM unless noted. How it is done: Growth inhibition of the SNB-75 human tumor cell line is measured as a screen for anti-cancer activity. Cells are grown in 96 well plates and exposed to the test compound for 48 hours. Compounds are tested at a single concentration, which is 10^-5 M for most compounds. The reported endpoint is percent growth (GI% or GIPRCNT), where numbers from 0 - 100% represent growth inhibition, and numbers from -100% - 0 represent cell death. For example, a value of 40 represents 60% growth inhibition. A value of 0 means no net growth occurred over the course of the experiment. A value of -40 indicates 40% of cells at the beginning of the experiment died by the end of the experiment. A value of -100 means all cells are dead at the end of the experiment.
NCI-60 Human Tumor Cell Lines Screen was performed using the standard one-dose NCI protocol, which is described in more detail at https://dtp.cancer.gov/discovery_development/nci-60/default.htm.
Compounds with GIPRCNT values below 10 were considered active. Activity score was based on GIPRCNT using the following formula: […]
Score is 0 for GIPRCNT values of 100 or above, 50 for GIPRCNT values of 0, and 100 for GIPRCNT values of -100.
In the case of `C=CCn1c(C)nc2cc(Nc3nc(N4CCCC4)nc4ccccc34)ccc21`, the growth is 83.6%.

As to `O=C(Nc1ccc(Nc2ccncc2)cc1)c1ccc(C(=O)Nc2ccc(Nc3ccncc3)cc2)cc1`, the growth is 109%.

Turning to `NC(=N\N=C/c1ccccc1[N+](=O)[O-])/C(N)=N\N=C/c1ccccc1[N+](=O)[O-]`, the growth was 97.9%.

For `O=Cc1c[nH]c2ccc(-c3csc4ccccc34)cc12`, the growth is 39.9%.

In the case of `COc1cccc(/C=C/C(=O)c2c(C)nc3ccccc3c2/C=C/c2ccc(C)cc2)c1OC`, the growth is 42.4%.

For `Cc1ccc(/C=C/c2c(C(=O)/C=C/c3ccc(C(F)(F)F)cc3)c(C)nc3ccccc23)cc1`, the growth is -42.5% (active).

Consider `CCOc1ccccc1-n1c(CN2CCN(C(=O)COc3ccc(CNCCCCCCN4C5CCCC4CC(OC(=O)Nc4cc(C)ccc4OC)C5)cc3)CC2)nc2ccccc2c1=O` (stereo not given), for which the growth was -99.2% (active).

Take `Cn1c2c(c3ccc(Cl)c(Cl)c31)C(C#N)C1(CCNCC1)NC2=O` (stereo not given): the growth is 22.2%.

With `O=C(CSc1nnc(-c2ccc(NC(=O)c3cccnc3)cc2)o1)Nc1cccc(Br)c1`, the growth is 72.1%.

Take `COc1cccc(-c2nn(-c3ccccc3)cc2-c2ccnc(NCCNC(=O)Nc3ccc(Cl)c(Cl)c3)c2)c1`: the growth is -1.39% (active).

For `O=[N+]([O-])c1ccc(OCCO)cc1`, the growth was 103%.

Consider `Cc1ccc2nc3ccccc3c(NCc3ccccc3)c2c1`, for which the growth was 65%.

On to `N#CC1=C(NC=O)Oc2c(ccc3ccccc23)C1c1ccccc1` (stereo not given), for which the growth was 2.51% (active).

Turning to `CCOc1c(C#N)nnc2c(C#N)c(NC(=O)c3ccccc3)nn12`, the growth was 79.8%.

In the case of `O=c1c2c3c(sc2nc(N/N=C/c2ccc(Br)cc2)n1Cc1ccccc1)CCCC3`, the growth is 106%.

Turning to `Cc1ccc(-c2cc(-c3cccnc3)[nH]c(=O)c2C#N)cc1`, the growth is 85.2%.

On to `Cn1c(I)c(C#C[Si](C)(C)C)c(=O)n(C(=O)c2ccccc2)c1=O`, for which the growth is 52.2%.

As for `Oc1c(CN2CCCC2)cc(COCc2ccc(Br)cc2)c2cccnc12`, the growth was 24.5%.

For the compound `COc1ccc(-c2c(N)n[nH]c2-c2ccc(Cl)cc2O)cc1OC`, the growth was 91.3%.

For `Cc1ccc(Cc2cnc(NC(=O)c3ccc4noc(-c5ccccc5)c4c3)s2)cc1`, the growth is 94.1%.

Regarding `O=c1[nH]c2ccccc2n1C1CCN(CCOc2ccccc2)CC1`, the growth was 80.5%.

With `Cc1ccc(S(=O)(=O)n2cc(CNc3ccc(N4CCOCC4=O)cc3)c3ccccc32)cc1`, the growth is 73.4%.

As for `Cc1ccc2[nH]c(=O)c3c(c2c1)OC(N)=C(C#N)C31c2cc(Br)ccc2-c2ccc(Br)cc21`, the growth was 70%.

`CC(C)C(=O)Nc1n[nH]c2cc(-c3cccc(NS(=O)(=O)C4CC4)c3)ccc12`: the growth is 54.3%.

As to `C[C@@]1(CCC#N)[C@H]2CC[C@@H]3[C@H]4[C@H](C(=O)/C=C/c5cccnc5)CC[C@]4(C#N)CC[C@@]3(C)[C@]2(C)CC[C@H]1C(=O)/C=C/c1cccnc1`, the growth is 72.7%.

In the case of `COc1ccc(NC(=O)c2nc(-c3cc(OC)c(OC)c(OC)c3)n(-c3cccc4ccccc34)n2)cc1OC`, the growth was 24.4%.

As to `Fc1c[c-]c(-c2ccccn2)c(F)c1.[CH3-].[Pt+2].c1ccc(P(C[PH+](c2ccccc2)c2ccccc2)c2ccccc2)cc1`, the growth is -14.1% (active).

Consider `Cc1cc(NCCCCNc2ccnc3cc(Cl)ccc23)nc(Nc2ccc(C(=O)N3CCCCC3)cc2)n1`, for which the growth is -73.4% (active).

On to `CC/C=C\C/C=C\C[C@H](O)C/C=C1/C(=O)C=C[C@@H]1C/C=C\CCCC(=O)O`, for which the growth was 80.7%.

Take `COc1nc(N(C)O)nc(N(C)O)n1`: the growth is 74.5%.

Regarding `CC(C)Sc1nc(NNC(N)=S)c(C#N)c(-c2ccc(F)cc2)n1`, the growth is 62.6%.

For the compound `N=C1C(c2nc(-c3ccc(Br)cc3)cs2)=C(O)CN1Cc1cccnc1`, the growth was 15.5%.

Turning to `COc1ccc(C(=O)Nn2c(NCC(=O)N3c4ccccc4Sc4ccccc43)nnc2-c2ccc(O)cc2)cc1`, the growth was 115%.

For `CCN(CC)c1nc(SCC(=O)Nc2nc3ccc(C)cc3s2)nc(-c2ccccc2)c1C#N`, the growth is 85.6%.

As for `COc1cccc(-c2nn(-c3ccccc3)cc2-c2ccnc(NCCNC(=O)Nc3ccccc3)c2)c1`, the growth is 67.7%.

On to `O=C(/C=C/c1c(Cl)nc2sccn12)c1nccs1`, for which the growth was 67.1%.

Regarding `COc1cc(/C=C/C(=O)N2CCN(C(=O)c3cc(OC)c(OC)c(OC)c3)CC2)ccc1OCCCN1C(=O)c2cccc3cccc(c23)C1=O`, the growth is 93.1%.

For the compound `CCCCCCCCCOc1c(OC)cc(C2CC(=O)Nc3c2c(C)nn3-c2nc3ccccc3[nH]2)cc1OC` (stereo not given), the growth was -48.8% (active).

Take `COc1ccc(N=C(c2ccccc2)C2C(=O)c3ccccc3C2=O)cc1`: the growth was 76.3%.

For the compound `N=C1C(c2nc(-c3ccc(Br)cc3)cs2)=C(O)CN1CC1CCCO1` (stereo not given), the growth is 78.5%.
